ATXN viability: viability counter-screen for ATXN expression inhibitors. Potency, µM (series often up to 56.7 µM), actives largely listed as cytotoxic. 400,000 tested, 0.49% active. S2 cells (HEK-293 line with an ATXN2-luciferase reporter) viability, CellTiter-Fluor protease fluorescence, 24 h. AID 651635; further: nearly all actives have a fitted effect of over 40% in size
HTT ATP protect: protects HTT-Q103 PC12 cells, measured by ATP; Potency, µM (series often up to 56.4 µM), for inactives: cytoprotection (ATP increase), most hits filed as activators; 230,000 tested, 0.14% active; PC12 HTT-Q103 induced, cytoprotection, ATP luminescence, 40 h; further: % of control where 0% means no effect; nearly all actives have a fitted effect of over 45% in size
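Huntington model: PC12 line, ecdysone-inducible HTTQ103 exon1–GFP, tebufenozide 100 nM. Test articles in a dose series. Endpoint luminescence from cellular ATP.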
ATXN2 expr inh: reduces ATXN2 reporter expression in HEK-293 cells | HEK-293 ATXN2-luciferase reporter, luminescence, 24 h | Potency, µM (top dose mostly 57 µM), inactives show top-dose activity change, negative = inhibition, actives largely listed as inhibitors | 360,000 tested, 0.72% active | AID 1745845; further: on the % scale 0 is the no-effect control and ±100 the full control effect; nearly all actives have a fitted effect of over 55% in size
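ATXN2-luciferase reporter cells (luciferase flanked by upstream and downstream ATXN2 gene portions) were treated 24 h at 37 °C with compounds at up to 57 uM. SteadyGlo luminescence gave expression; GF-AFC fluorescence gave viability.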
HepG2 viability: counter-screen for TGF-b inhibitors: cytotoxicity in HepG2 cells. 410,000 tested, 0.76% active. HepG2 CAGA-GFP viability, ATP luminescence, 18 h. Potency, µM (top dose mostly 46.1 µM), for the others: top-dose activity change, negative = cytotoxicity, usual class: cytotoxic
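CellTiter-Glo luminescence gave cytotoxicity after 18 hours at 37 degrees C. The cells were HepG2 CAGA-GFP in 1% FBS DMEM, stimulated with 500 pg/mL TGF-beta after compound addition. %Activity was normalised to no-cell wells (complete cell-killing) and DMSO (no toxicity), and curves were fitted and classified.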
HTT aggregate: mutant huntingtin aggregation inhibition; PC12 HttQ103-GFP aggregates, Acumen cytometry, 40 h; Potency, µM (highest dose often 46.1 µM), without a hit: at the top dose activity change, negative = inhibition, hits mostly inhibitors; 220,000 tested, 1.1% active; further: on the % scale 0 is the no-effect control and ±100 the full control effect; nearly all actives have a fitted effect of over 60% in size
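Steps: seed 1500 PC12 HTTQ103-GFP cells/well; add tebufenozide, 100 nM final; add compound titration; add ATPLite reagent; quantify GFP aggregates by laser scanning cytometry.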
TGFb SMAD3 inh: inhibitors of TGF-b signaling. HepG2 CAGA-GFP TGF-b/SMAD3 reporter, GFP fluorescence, 18 h; TGF-beta stimulated, 500 pg/mL final. Potency, µM (titrated, usually from 46.1 µM), for the others: top-dose activity, negative = inhibition, actives largely listed as inhibitors. 410,000 tested, 1.2% active; further: on the % scale 0 is the no-effect control and ±100 the full control effect; nearly all actives have a fitted effect of over 65% in size
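HEPG2 CAGA-GFP, 1000 cells/well; 2 h settle, 37 C; cpd via pin tool; TGF-b 500 pg/mL final; 18 h, 37 C; GFP imaging ex488/em500-530; %Activity normalised to -TGF-b and +DMSO controls; CRC fit, curve class.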
The depositor's hits bear a star; i = inactive; ? = inconclusive; · = not tested or not shown; [ ] = another dose, or the depositor's remark. Shown are actives, neighbours in structure and some others; about 2.8% of the full set was active somewhere. The call rests on the fitted dose curve; in most records, active means well fitted curve in the direction sought with a large enough effect; inconclusive means small, poorly fitted or top-dose-only effect, or another doubt; inactive means no such curve, though single readings can be large; an effect the other way counts as inactive or inconclusive. Potency means the concentration at half of the fitted maximal effect.

SMILES	ATXN viability	HTT ATP protect	ATXN2 expr inh	HepG2 viability	HTT aggregate	TGFb SMAD3 inh
COc1ccc(Nc2nnc(-c3ccccc3)c3ccccc23)cc1C(=O)N1CCCCC1	i	14%[10 µM]	0%	-12%	?	-27%
c1ccc2c(c1)CCc1ccccc1N2	i	·	-3%	·	·	·
CN(C)c1ccccc1C(=O)N1CCCC(C(=O)c2ccc3ccccc3c2)C1 (stereo unspecified)	?	9%	?	-24%	32µM*	?
CCOC(=O)c1ccc2ncc(-c3ccccc3)nc2c1	i	-38%	67%	2.5µM*	-1%	2%
COC1C=CC=C(C)C(=O)NC2=CC(=O)C(N)=C(CC(C)CC(OC)C(O)C(C)C=C(C)C1OC(N)=O)C2=O (stereo unspecified)	?	·	0.24µM*	-78%	·	-93%
CCCCCCCCCCCCCCCC[n+]1ccc(C)c2ccccc21	·	·	·	11µM*	·	7.1µM*
CCCCS(=O)(=O)/C=C\C=C/S(=O)(=O)CCCC	8.9µM*	-97%[10 µM]	7.1µM*	-79%	?	?
Cc1ccc(SCCC(=O)OCn2nnc3ccccc3c2=O)cc1	i	2%[10 µM]	-17%	-12%	1%	3%
Nc1ncn(C(=S)Nc2ccccc2)n1	?	·	?	-47%	·	8.9µM*
COc1ccc(-c2cc3nc(CCl)[nH]c(=O)c3s2)cc1	i	·	13µM*	22µM*	·	?
CC1(C)N=C(N)N=C(N)N1c1ccc(OCC(=O)N2CCOCC2)cc1	i	·	·	-55%	·	0%
CCn1c(C(C)NC(C)=O)nc2ccccc21 (stereo unspecified)	·	2%	-14%	-13%	10%	-7%
Cc1nnc(N2CCCC(C(=O)Nc3cccc(C(F)(F)F)c3)C2)c2nn(-c3ccccc3)c(C)c12 (stereo unspecified)	16µM*	·	-20%	-83%	·	?
COc1ccc(-c2[nH]ncc2CN2CCCC(C(=O)c3ccc(OC)cc3OC)C2)cc1 (stereo unspecified)	i	-43%	·	0%	-10%	-3%
O=S(=O)(NCC(Nc1ccc(Cl)cc1)c1ccccc1)c1ccc(Cl)cc1 (stereo unspecified)	i	-5%[10 µM]	?	-66%	-9%	13µM*
Cn1cc(CN(C(=O)Nc2ccccc2)C2CCCCC2)c2ccccc21	?	·	?	16µM*	·	?
COc1ccc(CC(N)c2csc(NC(=O)CCc3ccccc3)n2)cc1 (stereo unspecified)	i	·	?	-66%	·	?
CN(C)CC(C)(C)CNC(=O)c1cnn(-c2ncc3c(n2)-c2ccccc2CC3)c1-c1ccco1	i	·	·	·	·	·
Cc1nc2ccn(Cc3cccs3)c(=O)c2cc1C(=O)N1CCN(c2ccccc2F)CC1	·	·	·	-22%	·	20µM*
CSC(SC)=C(C#N)C(=O)c1ccccc1	·	-32%[10 µM]	22µM*	-134%	7%[9.22 µM]	?
Cn1nccc1C(=O)NCC1CCC2(CCN(Cc3cccc4ncccc34)CC2)O1 (stereo unspecified)	i	·	·	·	·	·
Cc1nn(C)cc1C(=O)Nc1cc(Oc2ccc(Cl)cc2)cc([N+](=O)[O-])c1	i	-18%	0%	-3%	24%	10%
CCOc1cc(/C=N/O)ccc1OCc1ccc([N+](=O)[O-])cc1	i	9%[10 µM]	11%	-10%	8%	10%
CCOC(=O)Cn1c(COc2ccccc2OC)[n+](C)c2ccccc21	i	·	·	2%	·	4%
NC(N)=N/N=C/c1cc([N+](=O)[O-])ccc1O	?	-3%[10 µM]	-9%	-1%	4%	-2%
SMILES	ATXN viability	HTT ATP protect	ATXN2 expr inh	HepG2 viability	HTT aggregate	TGFb SMAD3 inh
CC(O)(c1cccc(F)c1)c1nc(-c2cccc(C(F)(F)F)c2)cs1 (stereo unspecified)	?	·	?	16µM*	·	?
O=C(c1cccnc1)C1CCCN(Cc2ccc3c(c2)CN(C(=O)c2cnccn2)CCO3)C1 (stereo unspecified)	i	·	·	·	·	·
O=C(CNC(=O)c1ccccc1Cl)N/N=C/c1ccc([N+](=O)[O-])s1	i	14%[10 µM]	-30%[11.3 µM]	10µM*	11µM*	13µM*
CCc1ccc(Nc2nnc(SCC(=O)Nc3sccc3C(N)=O)s2)cc1	?	·	1%	-2%	4%	10µM*
CC(C)(CO)NC(=O)c1cnn(-c2nccc(-c3ccc4c(c3)OCO4)n2)c1C1CC1	i	·	·	·	·	·
Cc1cc(C(=O)CSc2nc3ccccc3c(=O)n2C)c(C)n1Cc1ccc2c(c1)OCO2	i	-86%	-33%	-2%	1µM*	?
Cc1cccc(Cc2cnc(N3C(=N)SC(C)C3=O)s2)c1 (stereo unspecified)	?	-84%	-20%	-45%	22µM*	?
CC(C)OC(=O)c1cccc(C(=O)OCc2ccco2)n1	i	-26%	-3%	7.1µM*	31%	-13%
Cc1cc(C)c(Cn2c(C(O)c3ccccc3)nc3ccccc32)c(C)c1 (stereo unspecified)	?	·	?	-39%	·	16µM*
COc1ccc(-c2nc3c4ccccc4ccn3c2CN2CCCCC2)cc1OC	32µM*	4%[10 µM]	·	-25%	-13%[9.22 µM]	?
CCn1nc(C)c(CN2CCC3(CCC(CNC(=O)c4ccccc4)O3)CC2)c1C (stereo unspecified)	i	·	·	·	·	·
Cn1cnc2c(ncn2[C@@H]2O[C@H](CO)[C@@H](O)[C@H]2O)c1=N	·	19%	·	·	·	·
CCN(CC)c1cc(C)c2cc(NC(=O)/C=C/c3ccccc3Cl)ccc2n1	·	·	28µM*	-81%	·	?
O=c1c(Cl)c2oc3ccccc3nc-2c2ccccc12	i	-59%[10 µM]	-3%[11.3 µM]	-48%	-43%[9.22 µM]	5µM*
N=C(N)c1ccc(OCCCOc2ccc(C(=N)N)cc2)cc1	i	·	-5%	·	·	·
Cc1ccnc2ccc([N+](=O)[O-])cc12	·	·	·	-10%	·	?
COc1ccc(CC(=O)Nc2cccc(-c3nnc(-c4ccccc4)o3)c2)cc1OC	·	-149%[0.074 µM]	?	-55%	22µM*	?
COc1cccc(C(=O)C(C#N)=C(SC)SC)c1	·	-34%[10 µM]	·	10µM*	4%[9.22 µM]	?
C#CCN(C[C@@H]1[C@@H](OC(=O)NC2CC2)[C@@H](OC(=O)NC2CC2)Cn2c(=O)n(CCCCCC)c(=O)n21)S(=O)(=O)c1ccc(C)cc1	?	·	-30%	-15%	·	-21%
C[C@@H]1CC=C[C@H]2[C@H]1C(=O)N(Cc1ccccc1)[C@H]2c1ccc(C(F)(F)F)cc1	i	-25%[10 µM]	-17%	-22%	?	22µM*
COc1ccc(NC(=O)N2CCCC3(CCNCC3)C2)cc1	·	1.6µM*	·	·	·	·
